# Measured values published in PubChem BioAssay (NCATS).
# Inconclusive results are not listed. Calls of active or inactive are those of the source. Unless noted, the call rests on the fitted dose curve; in most records, active means well fitted curve in either direction with a large enough effect (not every such curve was filed as active); inconclusive means small, poorly fitted or top-dose-only effect, or another doubt; inactive means flat fitted curve, though single readings scatter.
# What was measured:
# [1] = test system: HIV-1 nucleocapsid protein NCp7 (binding to TG oligonucleotide); experiment: HIV Nucleocapsid (AID 346; call rule not given here;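 further: potency means the concentration at half of the fitted maximal effect; potency is for inhibitors that block NC binding and lower polarization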); settings: HIV-1 NC / fluorescein-TGTGTGTG probe, fluorescence polarization
# Method in brief: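 Reagents dispensed (10 nM TG4xF, 100 nM HIV-1 NC), plates spun, compounds pin-transferred, then incubated 1 hr at room temperature before FP imaging. Buffer: Hepes pH 7.5, 250mM NaCl, 1uM ZnCl2, 100 uM TCEP, 5 mM 2-mercaptoethanol.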
# [2] = molecular target: Lysosomal acid glucosylceramidase (Homo sapiens) (UniProt P04062); experiment: Glucocerebrosidase-p2 (AID 348; in the data active means potency below about 10 µM; further: potency means the concentration at half of the fitted maximal effect); settings: purified GBA, blue fluorogenic substrate, 40 min
# Lysosomal acid glucosylceramidase (Homo sapiens), sequence (P04062 whole entry, looked up): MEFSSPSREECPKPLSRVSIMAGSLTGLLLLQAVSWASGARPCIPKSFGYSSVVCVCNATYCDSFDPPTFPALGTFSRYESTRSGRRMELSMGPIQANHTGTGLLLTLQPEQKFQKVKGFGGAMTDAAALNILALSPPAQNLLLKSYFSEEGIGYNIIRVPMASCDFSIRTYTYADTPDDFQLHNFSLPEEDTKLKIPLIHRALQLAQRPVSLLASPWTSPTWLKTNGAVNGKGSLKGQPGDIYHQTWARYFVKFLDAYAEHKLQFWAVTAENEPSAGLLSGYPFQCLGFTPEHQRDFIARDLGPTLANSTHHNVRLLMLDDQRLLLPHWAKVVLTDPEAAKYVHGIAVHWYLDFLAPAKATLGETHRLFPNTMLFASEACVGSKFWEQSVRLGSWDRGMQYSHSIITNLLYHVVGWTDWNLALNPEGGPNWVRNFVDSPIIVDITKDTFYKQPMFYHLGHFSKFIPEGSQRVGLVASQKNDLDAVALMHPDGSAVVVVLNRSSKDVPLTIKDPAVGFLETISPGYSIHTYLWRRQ
# Method in brief: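 Compounds titrated from 0.6 nM upwards against 0.2 nM enzyme in pH 5.9 citric acid/KH2PO4, taurocholate, tween-20; blue fluorogenic substrate 80 uM, 40 min room temperature, stopped and read Ex 365/Em 440 for AC50.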
# [3] = AP1 Signaling Pathway (AID 357); settings: ME-180 AP-1-bla reporter, EGF-induced, beta-lactamase ratio, 5 h; series mostly up to 17.2 µM;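 further: ME-180 reporter cells stimulated with EGF at its EC50 level; on the % scale 0 is the no-effect control and ±100 the full control effect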
# Method in brief: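 Cells are seeded overnight, exposed to compound titrations and an EC50 level of EGF for 5 hours at 37 °C, then loaded with CCF4 dye for 2.5 hours. Beta-lactamase activity under the AP-1 element is read as a blue/green ratio.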
# [4] = molecular target: Cytochrome P450 1A2 (Homo sapiens) (UniProt P05177); experiment: p450-cyp1a2 (AID 410; calls by dose curve; further: potency means the concentration at half of the fitted maximal effect;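 on activity change, negative = inhibition: -100% = full effect of reference inhibitor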); settings: recombinant CYP1A2, luciferin-ME demethylation, luminescence; series mostly up to 25.6 µM
# Cytochrome P450 1A2 (Homo sapiens), sequence (P05177 whole entry, looked up): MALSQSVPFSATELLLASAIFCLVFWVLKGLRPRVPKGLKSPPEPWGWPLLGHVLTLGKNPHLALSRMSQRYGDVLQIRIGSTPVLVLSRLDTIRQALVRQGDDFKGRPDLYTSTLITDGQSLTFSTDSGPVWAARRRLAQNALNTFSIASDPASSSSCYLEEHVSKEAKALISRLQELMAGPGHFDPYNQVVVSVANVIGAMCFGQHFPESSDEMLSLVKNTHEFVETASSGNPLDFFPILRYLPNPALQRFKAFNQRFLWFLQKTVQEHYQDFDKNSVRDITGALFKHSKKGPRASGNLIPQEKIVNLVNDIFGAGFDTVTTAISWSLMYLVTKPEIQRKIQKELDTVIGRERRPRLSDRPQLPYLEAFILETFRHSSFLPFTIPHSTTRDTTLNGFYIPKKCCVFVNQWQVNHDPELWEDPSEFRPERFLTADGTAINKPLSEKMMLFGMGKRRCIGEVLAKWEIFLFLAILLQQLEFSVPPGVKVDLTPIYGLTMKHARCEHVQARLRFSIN
# Method in brief: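 Human CYP1A2 (20nM) demethylated Luciferin-ME at its Km (100uM) in 100mM KPO4. After 10 min compound preincubation, NADPH regeneration ran the reaction 60 min at room temperature. Luciferin was read by luminescence, normalized to 57 uM furafylline.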
# [5] = NFAT Signaling Pathway (AID 444); settings: Jurkat NFAT-bla M1, carbachol, beta-lactamase ratio, 5 h; at 7.69 µM (top of the series);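 further: carbachol stimulus at about its EC50 of 1 µM final; on the % scale 0 is the no-effect control and ±100 the full control effect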
# Method in brief: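 Jurkat cells carrying an NFAT-driven β-lactamase reporter and co-transfected muscarinic M1 receptor were treated with compound plus carbachol (1 uM final, an EC50 level) for 5 h at 37 °C. CCF4 loading followed for 1 h at RT; 460/530 nm ratio gave %activity.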
# [6] = molecular target: Glucocorticoid receptor (Homo sapiens) (UniProt P04150); experiment: GR-EFC Redistribution (AID 451; calls by dose curve; further: potency means the concentration at half of the fitted maximal effect); settings: CHO-K1 GR-EFC translocation, beta-gal luminescence, 2 h
# Glucocorticoid receptor (Homo sapiens), sequence (P04150 whole entry, looked up, the tested form may be a part): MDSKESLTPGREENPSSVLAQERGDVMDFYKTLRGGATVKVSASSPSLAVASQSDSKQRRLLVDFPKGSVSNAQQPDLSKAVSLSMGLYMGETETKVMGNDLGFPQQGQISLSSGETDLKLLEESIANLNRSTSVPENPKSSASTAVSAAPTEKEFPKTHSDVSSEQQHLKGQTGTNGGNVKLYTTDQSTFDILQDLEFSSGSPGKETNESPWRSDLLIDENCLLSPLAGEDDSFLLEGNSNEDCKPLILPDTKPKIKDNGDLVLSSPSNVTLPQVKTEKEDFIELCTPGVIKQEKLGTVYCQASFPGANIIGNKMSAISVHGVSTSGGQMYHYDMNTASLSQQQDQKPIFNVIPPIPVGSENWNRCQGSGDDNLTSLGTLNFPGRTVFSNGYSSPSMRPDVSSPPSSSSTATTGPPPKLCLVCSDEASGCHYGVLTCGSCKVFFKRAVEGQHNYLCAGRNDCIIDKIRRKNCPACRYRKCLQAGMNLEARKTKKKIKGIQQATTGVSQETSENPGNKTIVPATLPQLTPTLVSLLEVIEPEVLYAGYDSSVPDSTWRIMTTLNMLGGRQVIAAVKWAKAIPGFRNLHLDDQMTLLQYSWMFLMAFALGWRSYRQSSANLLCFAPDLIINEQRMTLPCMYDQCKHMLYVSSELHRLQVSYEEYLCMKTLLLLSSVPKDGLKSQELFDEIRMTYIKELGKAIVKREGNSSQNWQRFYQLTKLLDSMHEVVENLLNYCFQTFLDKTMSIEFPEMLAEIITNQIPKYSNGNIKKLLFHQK
# Method in brief: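 CHO-K1 cells stably expressing nuclear-localized β-gal enzyme acceptor and GR fused C-terminally to the enzyme donor fragment; ligand-driven nuclear translocation restores β-gal by complementation. Compounds titrated up to 46 uM final, 2 h at 37 °C; luminescence read.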
# [7] = molecular target: 3',5'-cyclic-AMP phosphodiesterase 4B (Homo sapiens) (UniProt Q07343); experiment: qHTS Assay for Inhibitors of PDE-IV (AID 607; active means well fitted activation curve with a large enough effect in the main read-out, with a control signal flat, not every such curve was filed as active; further: % of control where 0% means no effect); settings: HEK293 ACTOne CNG channel cells, membrane potential fluorescence; series mostly up to 22.9 µM
# 3',5'-cyclic-AMP phosphodiesterase 4B (Homo sapiens), sequence (Q07343 whole entry, looked up): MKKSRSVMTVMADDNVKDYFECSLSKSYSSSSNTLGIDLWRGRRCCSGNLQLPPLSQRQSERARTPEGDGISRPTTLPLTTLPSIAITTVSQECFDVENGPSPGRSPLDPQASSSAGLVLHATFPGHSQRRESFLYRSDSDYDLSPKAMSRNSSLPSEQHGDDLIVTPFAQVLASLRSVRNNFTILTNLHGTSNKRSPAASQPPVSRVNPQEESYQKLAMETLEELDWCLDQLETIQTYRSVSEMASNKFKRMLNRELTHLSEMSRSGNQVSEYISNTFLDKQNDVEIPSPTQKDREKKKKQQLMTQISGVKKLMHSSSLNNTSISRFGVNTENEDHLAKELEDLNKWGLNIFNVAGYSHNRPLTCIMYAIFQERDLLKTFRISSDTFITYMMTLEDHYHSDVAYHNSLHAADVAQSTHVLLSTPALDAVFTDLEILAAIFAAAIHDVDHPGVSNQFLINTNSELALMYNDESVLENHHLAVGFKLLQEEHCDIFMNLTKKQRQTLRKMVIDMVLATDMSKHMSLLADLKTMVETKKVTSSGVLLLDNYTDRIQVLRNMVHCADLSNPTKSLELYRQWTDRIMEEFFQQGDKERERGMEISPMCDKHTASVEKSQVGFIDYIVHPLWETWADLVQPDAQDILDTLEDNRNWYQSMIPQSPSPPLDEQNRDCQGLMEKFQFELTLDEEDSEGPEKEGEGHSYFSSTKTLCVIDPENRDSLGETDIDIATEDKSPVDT
# Method in brief: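 Cell-based read-out of cAMP via a modified cyclic nucleotide-gated channel and membrane potential dye (535/590 nm) in HEK293 cells expressing PDE4 endogenously. Compounds tested up to 22.9 uM final; 100 uM RO 20-1724 reference.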
# [8] = qHTS Assay for Lipid Storage Modulators (AID 1519; calls by dose curve); settings: Drosophila S3 cells, BODIPY lipid droplet/cell ratio, laser cytometry, cells loaded with oleic acid; for activity change, negative = inhibition: at 57.5 µM (top of the series)
# Method in brief: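 Cells seeded at 5,000 per well were treated with compounds over a concentration series and loaded with oleic acid (400 uM, as added). Lipid droplet fluorescence (488 nm excitation, 500-530 nm channel) was read by laser-scanning cytometry and normalized to 20 uM Triacsin C.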
# [9] = Primary qHTS for small molecule stabilizers of the endoplasmic reticulum resident proteome: Secreted ER Calcium Modulated Protein (SERCaMP) assay (AID 1508630; active means well fitted curve in the direction sought with a large enough effect; an effect the other way counts as inactive or inconclusive; further: on the % scale 0 is the no-effect control and ±100 the full control effect); settings: SH-SY5Y GLuc-SERCaMP (Gaussia luciferase released on ER calcium loss) secretion, thapsigargin, luminescence; series mostly up to 38.4 µM
# Method in brief: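 GLuc-SERCaMP-expressing SH-SY5Y cells, pretreated 16 h with compound, are challenged with thapsigargin to empty ER calcium stores; after 4 h, coelenterazine is added directly to the medium and luminescence is imaged.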
# [10] = Stat Signaling Pathway (AID 446); settings: ME-180 SIE beta-lactamase reporter, IL-6 stimulated, 5 h; series mostly up to 17.2 µM;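 further: ME-180 cervical cancer cells given 40 pM IL-6 alongside compound; SIE-controlled beta-lactamase reporter measured as 460/530 nm FRET emission ratio; on the % scale 0 is the no-effect control and ±100 the full control effect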
# Method in brief: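 Reporter line: ME-180 cervical carcinoma, SIE-beta-lactamase. Treatment: compound with 40 pM IL-6, 5 hrs, 37 C, in low-serum OPTI-MEM with 10 mM HEPES pH 7.3. Detection: 460/530 nm fluorescence.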
# [11] = molecular target: Mitogen-activated protein kinase 10 (Mus musculus) (UniProt Q61831); experiment: JNK3 AlphaScreen Assay (AID 530); settings: JNK3 lysate, c-Jun phosphorylation; series mostly up to 57.1 µM
# Method in brief: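 JNK3 came from HepG2 lysates pre-activated with IL-1beta and TNF-alpha and phosphorylated biotinylated GST-cJun (1-79) at 10 uM ATP, pH 7.6, room temperature. Compounds were titrated. AlphaScreen signal used anti-phospho-cJun (Ser73) antibody.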
# [12] = molecular target: Cytochrome P450 3A4 (Homo sapiens) (UniProt P08684); experiment: qHTS Assay for Activators of Cytochrome P450 3A4 (AID 885; active means well fitted curve in the direction sought with a large enough effect; an effect the other way counts as inactive or inconclusive; further: nearly all actives have a fitted effect of over 65% in size); settings: recombinant CYP3A4, Luciferin-PPXE luminescence, 60 min; series mostly up to 57.1 µM
# Cytochrome P450 3A4 (Homo sapiens), sequence (P08684 whole entry, looked up): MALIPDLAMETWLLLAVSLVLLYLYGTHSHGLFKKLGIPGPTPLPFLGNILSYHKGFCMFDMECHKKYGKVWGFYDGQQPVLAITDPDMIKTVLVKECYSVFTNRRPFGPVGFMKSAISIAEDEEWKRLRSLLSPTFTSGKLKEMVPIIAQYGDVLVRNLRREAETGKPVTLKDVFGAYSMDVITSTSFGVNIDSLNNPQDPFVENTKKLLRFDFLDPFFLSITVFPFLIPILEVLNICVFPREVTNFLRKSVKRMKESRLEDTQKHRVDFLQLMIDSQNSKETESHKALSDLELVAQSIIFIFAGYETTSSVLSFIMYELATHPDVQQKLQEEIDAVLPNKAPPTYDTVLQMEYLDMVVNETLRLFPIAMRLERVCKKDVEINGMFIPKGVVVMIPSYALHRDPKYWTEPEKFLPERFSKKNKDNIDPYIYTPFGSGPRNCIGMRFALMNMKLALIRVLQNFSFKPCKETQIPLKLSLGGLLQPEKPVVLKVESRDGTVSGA
# Method in brief: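 Signal was normalized against complete inhibition by 57 uM ketoconazole. The reaction used 20nM CYP3A4 with 25uM Luciferin-PPXE, 10-min compound preincubation and a 60-min NADPH-supported step at RT.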
# [13] = molecular target: Cytochrome P450 2C9 (Homo sapiens) (UniProt P11712); experiment: qHTS Assay for Inhibitors and Substrates of Cytochrome P450 2C9 (AID 883; active means well fitted curve in the direction sought with a large enough effect; an effect the other way counts as inactive or inconclusive; further: on the % scale 0 is the no-effect control and ±100 the full control effect; nearly all actives have a fitted effect of over 60% in size); settings: recombinant CYP2C9, luciferin-H luminescence, 60 min; series mostly up to 57.1 µM
# Cytochrome P450 2C9 (Homo sapiens), sequence (P11712 whole entry, looked up): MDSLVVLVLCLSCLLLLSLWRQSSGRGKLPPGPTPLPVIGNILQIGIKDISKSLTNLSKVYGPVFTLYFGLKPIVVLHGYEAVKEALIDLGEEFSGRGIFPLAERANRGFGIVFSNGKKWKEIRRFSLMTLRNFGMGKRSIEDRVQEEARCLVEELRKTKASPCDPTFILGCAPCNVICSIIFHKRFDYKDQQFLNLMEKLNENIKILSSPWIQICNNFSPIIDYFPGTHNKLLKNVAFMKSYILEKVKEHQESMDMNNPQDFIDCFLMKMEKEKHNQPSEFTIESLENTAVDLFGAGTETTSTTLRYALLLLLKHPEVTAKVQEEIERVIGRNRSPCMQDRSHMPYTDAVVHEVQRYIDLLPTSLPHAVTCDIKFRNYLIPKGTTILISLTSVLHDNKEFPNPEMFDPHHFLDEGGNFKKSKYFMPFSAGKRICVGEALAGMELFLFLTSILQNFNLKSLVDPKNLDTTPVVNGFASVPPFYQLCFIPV
# Method in brief: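 Human CYP2C9 (10nM) hydroxylated Luciferin-H (100uM, at its KM) to luciferin in 25mM KPO4. Compound was preincubated 10 min at 37C, then NADPH regeneration started a 60 min reaction at 37C. Luminescence was read after detection reagent, normalized to 57uM sulphaphenazole.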
# [14] = molecular target: Cytochrome P450 3A4 (Homo sapiens) (UniProt P08684); experiment: qHTS Assay for Inhibitors and Substrates of Cytochrome P450 3A4 (AID 884; active means well fitted curve in the direction sought with a large enough effect; an effect the other way counts as inactive or inconclusive; further: on the % scale 0 is the no-effect control and ±100 the full control effect; nearly all actives have a fitted effect of over 50% in size); settings: recombinant CYP3A4, Luciferin-PPXE luminescence; series mostly up to 57.1 µM
# Method in brief: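 20 nM human CYP3A4 with 25 uM Luciferin-PPXE (at KM) in 200 mM KPO4, preincubated 10 min with compound; NADPH regeneration started a 60 min RT reaction. Luciferin detected by luminescence, normalized to 57 uM ketoconazole as full inhibition.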
# [15] = molecular target: Cytochrome P450 2D6 (Homo sapiens) (UniProt P10635); experiment: qHTS Assay for Inhibitors and Substrates of Cytochrome P450 2D6 (AID 891; active means well fitted curve in the direction sought with a large enough effect; an effect the other way counts as inactive or inconclusive;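 further: luciferin methyl ether substrate demethylated by CYP2D6 with NADPH regeneration; on the % scale 0 is the no-effect control and ±100 the full control effect; nearly all actives have a fitted effect of over 60% in size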); settings: recombinant CYP2D6, luciferin-ME EGE luminescence; series mostly up to 57.1 µM
# Cytochrome P450 2D6 (Homo sapiens), sequence (P10635 whole entry, looked up): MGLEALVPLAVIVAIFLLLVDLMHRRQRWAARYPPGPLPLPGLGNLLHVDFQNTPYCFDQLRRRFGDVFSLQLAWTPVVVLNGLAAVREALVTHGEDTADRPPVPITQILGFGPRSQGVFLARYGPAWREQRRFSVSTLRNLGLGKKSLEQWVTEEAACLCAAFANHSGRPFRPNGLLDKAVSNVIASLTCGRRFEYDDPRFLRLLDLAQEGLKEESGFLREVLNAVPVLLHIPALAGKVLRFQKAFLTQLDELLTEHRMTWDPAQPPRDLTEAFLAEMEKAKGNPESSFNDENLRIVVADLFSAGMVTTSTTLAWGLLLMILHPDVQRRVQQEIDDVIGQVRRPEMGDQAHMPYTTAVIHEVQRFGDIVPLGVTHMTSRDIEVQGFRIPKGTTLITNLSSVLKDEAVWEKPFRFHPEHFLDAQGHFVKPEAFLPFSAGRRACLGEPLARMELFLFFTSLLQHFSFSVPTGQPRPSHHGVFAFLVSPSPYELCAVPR
# Method in brief: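 Human CYP2D6 (5 nM) with 30 uM Luciferin-ME EGE (at Km) in 100 mM KPO4, compound preincubated 10 min, then NADPH regeneration system for 60 min at room temperature. Luciferin read by luminescence; normalized to 1.43 uM quinidine.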
# [16] = molecular target: Cytochrome P450 2C19 (Homo sapiens) (UniProt P33261); experiment: qHTS Assay for Inhibitors and Substrates of Cytochrome P450 2C19 (AID 899; active means well fitted curve in the direction sought with a large enough effect; an effect the other way counts as inactive or inconclusive; further: on the % scale 0 is the no-effect control and ±100 the full control effect; nearly all actives have a fitted effect of over 60% in size); settings: recombinant CYP2C19, luciferin-H EGE luminescence; series mostly up to 57.1 µM
# Cytochrome P450 2C19 (Homo sapiens), sequence (P33261 whole entry, looked up): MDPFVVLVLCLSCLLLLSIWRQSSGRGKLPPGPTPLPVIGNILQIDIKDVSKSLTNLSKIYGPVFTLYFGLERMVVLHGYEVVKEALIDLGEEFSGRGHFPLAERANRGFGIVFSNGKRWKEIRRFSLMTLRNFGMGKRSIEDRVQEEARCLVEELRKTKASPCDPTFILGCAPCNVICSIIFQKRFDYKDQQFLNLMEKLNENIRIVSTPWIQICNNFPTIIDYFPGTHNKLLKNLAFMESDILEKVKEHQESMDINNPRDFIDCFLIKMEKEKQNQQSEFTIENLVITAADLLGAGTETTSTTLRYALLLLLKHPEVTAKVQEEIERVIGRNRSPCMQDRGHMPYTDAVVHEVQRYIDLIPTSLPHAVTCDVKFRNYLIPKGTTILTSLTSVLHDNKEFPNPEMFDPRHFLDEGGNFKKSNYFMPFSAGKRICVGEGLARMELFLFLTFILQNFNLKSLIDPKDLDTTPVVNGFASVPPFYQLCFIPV
# Method in brief: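 Human CYP2C19 (5nM) with Luciferin-H EGE at 10uM (its KM) in 50mM KPO4 was preincubated with compound for 10 min at 37C. NADPH regeneration started a 60 min 37C reaction. Luciferin was read by luminescence, normalized to 57uM ketoconazole.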
# [17] = measured here: cell count channel max response
# [18] = measured here: lipid channel max response
SMILES,Potency [1],Potency [2],outcome [3],Potency [4],"activity change, negative = inhibition [5]",Potency [6],Potency [7],"activity change, negative = inhibition [8]","max response [8, 17] [%]","max response [8, 18] [%]",outcome [9],outcome [10],outcome [11],Potency [12],Potency [13],Potency [14],Potency [15],Potency [16]
CN1CCCC2(CCN(C(=O)c3csnn3)CC2)C1,> 20 µM (inactive),> 11.4 µM (inactive),inactive,inactive,-27.8% (inactive),> 46 µM (inactive),inactive,-1.92% (inactive),-8.1,-6.49,inactive,,,,,,,
c1ccc(CN2CCCC3(CCNCC3)C2)cc1,> 20 µM (inactive),> 11.4 µM (inactive),inactive,,,> 46 µM (inactive),inactive,2.49% (inactive),3.6,7.81,inactive,inactive,inactive,,,,,
CC(C)CN1CCCC2(CCN(C(=O)c3ccncc3)CC2)C1,> 20 µM (inactive),,inactive,12.6 µM (active),,> 46 µM (inactive),,5.13% (inactive),11.3,20.9,inactive,inactive,inactive,inactive,,,,
Cc1noc(C)c1C(=O)N1CCC2(CCCN(CC(C)C)C2)CC1,> 4 µM (inactive),,inactive,inactive,,> 46 µM (inactive),inactive,1.67% (inactive),-5.22,-1.22,inactive,inactive,inactive,,,,,
CN1CCCC2(CCN(C(=O)Oc3ccccc3)CC2)C1,> 20 µM (inactive),,inactive,,,> 46 µM (inactive),inactive,-5.13% (inactive),1.15,-1.11,inactive,inactive,inactive,,,,,
c1cc(CN2CC3(CCNCC3)C2)ccn1,> 20 µM (inactive),> 11.4 µM (inactive),inactive,,,> 46 µM (inactive),inactive,2.64% (inactive),6.79,9.29,inactive,inactive,inactive,,,,,
CN1CCCC2(CCN(C(=O)c3ccncc3)CC2)C1,,> 11.4 µM (inactive),inactive,inactive,-16.6% (inactive),> 46 µM (inactive),inactive,2.07% (inactive),15.5,19.9,inactive,inactive,inactive,,inactive,,,
C[C@]12CC[C@@H](O)C[C@H]1CC[C@@H]1[C@H]2CC[C@]2(C)C(=O)CC[C@@H]12,,,,,,,,,,,inactive,,,,,,,
COC(=O)N1CCC2(CCCN(C)C2)CC1,> 20 µM (inactive),> 11.4 µM (inactive),inactive,inactive,,> 46 µM (inactive),inactive,0.789% (inactive),6.44,8.69,inactive,inactive,,,,,,
CC(C)NC(=O)N1CC[C@@]2(CCCNC2)C1,> 20 µM (inactive),> 11.4 µM (inactive),inactive,inactive,,> 46 µM (inactive),inactive,0.953% (inactive),13.7,18.1,inactive,inactive,inactive,,inactive,inactive,inactive,inactive
C[C@@H]1C[C@@H](O)[C@@]2(O)[C@]13CC(=O)OC[C@]2(C)[C@@](C)(O)C(=O)C3,,,,,,,,,,,inactive,,,,,,,
O=C(Nc1ccccc1)N1CC[C@@]2(CCCN(C(=O)Oc3ccccc3)C2)C1,> 20 µM (inactive),,inactive,15.8 µM (active),1.93% (inactive),> 46 µM (inactive),,8.84% (inactive),9,23.4,inactive,inactive,,inactive,,,,
O=C(Oc1ccccc1)N1CCC2(CC1)CCN(C(c1ccccc1)c1ccccc1)CC2,> 20 µM (inactive),,inactive,,-0.91% (inactive),> 46 µM (inactive),,4.05% (inactive),5.73,13.3,inactive,inactive,inactive,,,,,
c1csc(CN2CC3(CCNCC3)C2)n1,,> 11.4 µM (inactive),inactive,inactive,5.76% (inactive),> 46 µM (inactive),,9.28% (inactive),10.7,24.8,inactive,inactive,inactive,,,,,
